# Measurements as given in PubChem BioAssay (NCATS).
# “And” between values parts separate entries of the source, which are not always exact repeats. Equal entries are not always repeated. Results filed as inconclusive are left out. Entries that show only a call come without a potency. A number with no mark means an inactive call. The source made the active and inactive calls. The call rests on the fitted dose curve; in most records, active means well fitted curve in the direction sought with a large enough effect; inconclusive means small, poorly fitted or top-dose-only effect, or another doubt; inactive means no such curve, though single readings can be large; an effect the other way counts as inactive or inconclusive.
# Assays:
# MKL-1 = assay: qHTS assay to identify novel small-molecules to repurpose for Merkel cell carcinoma treatment (AID 1296009); settings: MCC and control cell lines, CellTiter-Glo viability, 72 h; series mostly up to 46 µM; further: nearly all actives have a fitted effect of over 60% in size
# Summary of the method: (§1)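 qHTS format: cells treated with library compounds in DMSO across 8 (NPC) or 11 (MIPE) concentrations. Readout after 72 hr at 37 degree celsius was CellTiter-Glo luminescence.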
# MKL-2 = assay: as above; settings: MCC and control cell lines, CellTiter-Glo viability, 72 h; series mostly up to 46 µM
# Summary of the method: as §1
# WaGa = assay: as above; settings: MCC and control cell lines, CellTiter-Glo viability, 72 h; series mostly up to 46 µM
# Summary of the method: as §1
# [1] = qHTS assay to identify inhibitors of the type 1 interferon - major histocompatibility complex class I in skeletal muscle: Counter screen cell viability and HiBit confirmation (AID 1347412); settings: iHSKM muscle cells + IFN-b, HiBiT or CellTiter-Glo, 24 h; for activity change, negative = inhibition: at 45.9 µM (top of the series); on all read-outs here: nearly all actives have a fitted effect of over 60% in size
# Summary of the method: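 Human myoblast knock-in line, 4.0 ng/ml IFN-beta stimulation, 24 h compound treatment. Endpoints: HiBiT lytic luminescence (HLA-B level) and CellTiter Glo (ATP). Dosing 12 concentrations, 3-fold steps, 46 uM highest final.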
# UISO = assay: qHTS assay to identify novel small-molecules to repurpose for Merkel cell carcinoma treatment (AID 1296009); settings: MCC and control cell lines, CellTiter-Glo viability, 72 h; series mostly up to 46 µM; further: nearly all actives have a fitted effect of over 60% in size
# Summary of the method: as §1
# NIH3T3 = assay: as above; settings: MCC and control cell lines, CellTiter-Glo viability, 72 h; at 44.8 µM (top of the series) unless noted
# Summary of the method: as §1
# C33A = assay: Primary qHTS to identify gynecologic anti-cancer compounds using libraries of approved drugs and bioactive compounds (AID 1345084); settings: Gynecologic cancer cell panel viability, ATPlite luminescence, 48 h; series mostly up to 57.5 µM; further: nearly all actives have a fitted effect of over 55% in size
# Summary of the method: (§2)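 Luminescence from the ATPlite ATP-monitoring reagent indicates viable cell number; lower signal means cytotoxicity. Cells received compound 16 h after seeding and were exposed for 48 h across five concentrations.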
# CASKI = assay: as above; settings: Gynecologic cancer cell panel viability, ATPlite luminescence, 48 h; series mostly up to 57.5 µM
# Summary of the method: as §2
# Es-2 = assay: as above; settings: Gynecologic cancer cell panel viability, ATPlite luminescence, 48 h; series mostly up to 57.5 µM
# Summary of the method: as §2
# Hek293T = assay: as above; settings: Gynecologic cancer cell panel viability, ATPlite luminescence, 48 h, control line for the selectivity index; series mostly up to 57.5 µM
# Summary of the method: as §2
# JEG-3 = assay: as above; settings: Gynecologic cancer cell panel viability, ATPlite luminescence, 48 h; series mostly up to 57.5 µM
# Summary of the method: as §2
# OV90 = assay: as above; settings: Gynecologic cancer cell panel viability, ATPlite luminescence, 48 h; series mostly up to 57.5 µM
# Summary of the method: as §2
# PA-1 = assay: as above; settings: Gynecologic cancer cell panel viability, ATPlite luminescence, 48 h; series mostly up to 57.5 µM
# Summary of the method: as §2
# Tov-21-G = assay: as above; settings: Gynecologic cancer cell panel viability, ATPlite luminescence, 48 h; series mostly up to 57.5 µM
# Summary of the method: as §2
# Tov112D = assay: as above; settings: Gynecologic cancer cell panel viability, ATPlite luminescence, 48 h; series mostly up to 57.5 µM
# Summary of the method: as §2
# HeLa = assay: as above; settings: Gynecologic cancer cell panel viability, ATPlite luminescence, 48 h; series mostly up to 57.5 µM
# Summary of the method: as §2
# SKOV3 = assay: as above; settings: Gynecologic cancer cell panel viability, ATPlite luminescence, 48 h; series mostly up to 57.5 µM
# Summary of the method: as §2
# astro = assay: Drug repurposing screens with cells derived from glioblastoma tumor samples (AID 1345199); settings: viability, ATP luminescence, 48 h; series mostly up to 45.9 µM; further: nearly all actives have a fitted effect of over 40% in size
# Summary of the method: (§3)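 Four patient lines of CD133+ GBM neurospheres were screened at several concentrations; hits were retested in those lines plus three slower-growing GBM lines, using 48-hour treatment and ATP-based viability.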
# [2] = as above; settings: GBM patient neurospheres viability, ATP luminescence, 48 h
# Summary of the method: as §3
# CAOV3 = assay: Primary qHTS to identify gynecologic anti-cancer compounds using libraries of approved drugs and bioactive compounds (AID 1345084); settings: Gynecologic cancer cell panel viability, ATPlite luminescence, 48 h; series mostly up to 57.5 µM; further: nearly all actives have a fitted effect of over 55% in size
# Summary of the method: as §2
# Potency means the concentration at half of the fitted maximal effect.
smiles,measurement,setting,value
CC=C(C)C(=O)O[C@H]1C(C)=C[C@]23C(=O)[C@@H](C=C(CO)[C@@H](O)[C@]12O)[C@H]1[C@@H](C[C@H]3C)C1(C)C,Potency,MKL-1,inactive
same,Potency,MKL-2,inactive
same,Potency,WaGa,inactive
Cc1ccc(C(=O)Nc2cccc(C(F)(F)F)c2)cc1Nc1nc(-c2cccnc2)nc2c1cnn2C,Potency,MKL-1,inactive
same,Potency,MKL-2,inactive
same,Potency,WaGa,inactive
same,"activity change, negative = inhibition",[1]; HiBiT,-9.48%
same,"activity change, negative = inhibition",[1]; Viability,-7.92%
O=c1c(-c2ccc(O)cc2)coc2cc(OC3O[C@H](CO)[C@H](O)[C@H](O)[C@H]3O)cc(O)c12 (stereo partly specified),Potency,MKL-1,inactive
same,Potency,MKL-2,inactive
same,Potency,WaGa,inactive
O=C(O)c1ccc(-c2c[nH]c3ncc(-c4ccccc4)cc23)cc1C1CCCC1,Potency,MKL-1,inactive
same,Potency,UISO,inactive
same,Potency,WaGa,inactive
Cc1c[nH]c(C=C2C(=O)Nc3ccccc32)c1CCC(=O)O,Potency,MKL-1,inactive
same,Potency,MKL-2,inactive
same,Potency,WaGa,inactive
CC(C)C[C@H](CC(=O)O)C(=O)N[C@@H](Cc1c[nH]c2ccccc12)C(=O)N[C@@H](C)c1ccccc1,Potency,MKL-1,4.69 µM (active)
same,Potency,UISO,inactive
same,Potency,WaGa,3.32 µM (active)
CC(C)(Cc1ccc2ccccc2c1)NC[C@@H](O)COc1cccc(Cl)c1C#N,Potency,MKL-1,inactive
same,Potency,UISO,inactive
COc1cccc([C@@H](C)NCCCc2ccccc2Cl)c1,Potency,MKL-1,inactive
same,outcome,NIH3T3,inactive
same,Potency,UISO,inactive
same,Potency,WaGa,inactive
O=C1C(Cl)=C(NCCN2CCOCC2)C(=O)c2ncccc21,Potency,MKL-1,1.32 µM (active)
same,Potency,MKL-2,2.96 µM (active)
same,Potency,UISO,8.33 µM (active)
same,Potency,[1]; HiBiT,5.57 µM (active)
same,Potency,[1]; Viability,5.57 µM (active)
NC(=O)c1cccc2[nH]c(-c3ccc([C@H]4CCCN4)cc3F)nc12,Potency,MKL-1,20.9 µM (active)
same,Potency,MKL-2,2.35 µM (active)
same,Potency,WaGa,20.9 µM (active)
same,Potency,C33A,17.8 µM (active)
same,Potency,CASKI,12.6 µM (active)
same,Potency,Es-2,31.6 µM (active)
same,Potency,Hek293T,17.8 µM (active)
same,Potency,JEG-3,14.1 µM (active)
same,Potency,OV90,14.1 µM (active)
same,Potency,PA-1,12.6 µM (active)
same,Potency,Tov-21-G,14.1 µM (active)
same,Potency,Tov112D,12.6 µM (active)
O=C(CCCCCCC(=O)Nc1ccccc1)NO,Potency,MKL-1,2.99 µM (active) and 5.9 µM (active)
same,Potency,MKL-2,1.88 µM (active) and 3.32 µM (active)
same,Potency,UISO,14.8 µM (active)
same,Potency,C33A,6.31 µM (active) and 14.1 µM (active)
same,Potency,Es-2,7.08 µM (active) and 12.6 µM (active)
same,Potency,HeLa,8.91 µM (active) and 10 µM (active)
same,Potency,JEG-3,3.98 µM (active) and 8.91 µM (active)
same,Potency,SKOV3,3.16 µM (active) and 12.6 µM (active)
same,Potency,Tov-21-G,11.2 µM (active) and 5.01 µM (active)
same,Potency,Tov112D,7.08 µM (active) and 11.2 µM (active)
same,Potency,astro,10 µM (active) and 8.91 µM (active)
same,Potency,[1]; HiBiT,3.52 µM (active)
same,"activity change, negative = inhibition",[1]; Viability,2.12%
O=C1NC(=O)C(=Cc2cccc(C(F)(F)F)c2)S1,Potency,MKL-1,inactive
same,Potency,MKL-2,inactive
same,Potency,WaGa,inactive
CC[C@H]1OC(=O)[C@H](C)[C@@H](O[C@H]2C[C@@](C)(OC)[C@@H](O)[C@H](C)O2)[C@H](C)[C@@H](O[C@@H]2O[C@H](C)C[C@H](N(C)C)[C@@H]2O)[C@](C)(O)C[C@@H](C)CN(C)[C@H](C)[C@@H](O)[C@]1(C)O,Potency,MKL-1,inactive
same,outcome,NIH3T3,inactive
same,Potency,UISO,inactive
same,Potency,WaGa,inactive
CCOC(CN1C(=O)[C@](CC(=O)Nc2ccc(C)cc2)(NC(=O)Nc2ccc(C)cc2)c2ccccc21)OCC,Potency,MKL-1,inactive
same,Potency,UISO,inactive
same,Potency,WaGa,inactive
Clc1ccc(Cn2c(CN3CCCC3)nc3ccccc32)cc1,Potency,MKL-1,inactive
same,Potency,WaGa,inactive
same,Potency,C33A,inactive
same,Potency,CASKI,inactive
same,Potency,Es-2,inactive
same,Potency,HeLa,inactive
same,Potency,Hek293T,inactive
same,Potency,JEG-3,inactive
same,Potency,OV90,inactive
same,Potency,PA-1,inactive
same,Potency,SKOV3,inactive
same,Potency,Tov-21-G,inactive
same,Potency,Tov112D,inactive
same,"activity, negative = cell killing","[2]; at 20 µM (top of the series), tumour line C",-7.94%
same,"activity, negative = cell killing","[2]; at 21.2 µM (top of the series), tumour line B",-28.4%
same,Potency,[2]; tumour line A,2.51 µM (active)
same,Potency,astro,inactive
COCCOc1nc(-c2ccc(Cl)c(Cl)c2)n(-c2ccc(NC(=O)CCl)cc2)n1,Potency,MKL-1,inactive
same,Potency,C33A,20 µM (active)
same,Potency,CAOV3,28.2 µM (active)
same,Potency,Es-2,11.2 µM (active)
same,Potency,HeLa,inactive
same,Potency,OV90,inactive
same,Potency,Tov-21-G,5.62 µM (active)
same,Potency,[1]; HiBiT,3.52 µM (active)
same,Potency,[1]; Viability,7.87 µM (active)
CC(C)C(=O)Nc1ncc(-c2cc(C(F)F)nn2-c2c(Cl)cccc2Cl)s1,Potency,MKL-1,inactive
same,Potency,WaGa,inactive
same,Potency,C33A,inactive
same,Potency,CASKI,inactive
same,Potency,Es-2,inactive
same,Potency,Hek293T,inactive
same,Potency,JEG-3,inactive
same,Potency,OV90,inactive
same,Potency,SKOV3,inactive
Cc1cnc(C(=O)O)c[n+]1[O-],Potency,MKL-1,inactive
same,Potency,UISO,inactive
same,Potency,WaGa,inactive
same,"activity, negative = cell killing","[2]; at 45.9 µM (top of the series), tumour line B",-12.7% and -17.2% and -5.56%
same,"activity, negative = cell killing","[2]; at 45.9 µM (top of the series), tumour line D",-2.04% and 1.27% and -4.74%
same,"activity, negative = cell killing","[2]; at 46 µM (top of the series), tumour line A",-14.3% and -47.1%
same,"activity, negative = cell killing","[2]; at 46.1 µM (top of the series), tumour line C",-29.9% and -17.2% and -16.5%
same,Potency,astro,inactive
NC(=O)c1ccc2nc(-c3ccc(Oc4ccc(Cl)cc4)cc3)[nH]c2c1,Potency,MKL-1,inactive
same,Potency,CASKI,inactive
same,Potency,Hek293T,inactive
same,Potency,JEG-3,inactive
same,Potency,PA-1,15.8 µM (active)
same,Potency,Tov112D,inactive
Cc1ccn(-c2ccc(-c3ncco3)cc2)c(=O)c1-c1ccc2nc(N)ncc2c1,Potency,MKL-1,inactive
same,Potency,WaGa,inactive
same,Potency,CAOV3,inactive
same,Potency,HeLa,inactive
same,Potency,Hek293T,inactive
same,Potency,JEG-3,inactive
same,Potency,OV90,inactive
same,Potency,PA-1,11.2 µM (active)
same,Potency,SKOV3,3.55 µM (active)
same,Potency,Tov-21-G,11.2 µM (active)
same,Potency,Tov112D,inactive
CC(=O)Nc1ccc([C@H](C)C(=O)Nc2ncc(C(C)C)s2)cc1,Potency,MKL-2,9.35 µM (active)
same,Potency,UISO,7.43 µM (active)
same,Potency,C33A,20 µM (active)
same,Potency,CAOV3,inactive
same,Potency,Es-2,14.1 µM (active)
same,Potency,Hek293T,15.8 µM (active)
same,Potency,JEG-3,inactive
same,Potency,PA-1,22.4 µM (active)
same,Potency,SKOV3,inactive
same,Potency,[1]; HiBiT,2.49 µM (active)
same,"activity change, negative = inhibition",[1]; Viability,-0.582%
O=C(NCc1ccncc1)C12C[C@H]3C[C@@H](C1)CC(c1ccc(Cl)cc1)(C3)C2,Potency,MKL-2,inactive
CC1(C)CCC(CN2CCN(c3ccc(C(=O)NS(=O)(=O)c4ccc(NCC5CCOCC5)c([N+](=O)[O-])c4)c(Oc4cnc5[nH]ccc5c4)c3)CC2)=C(c2ccc(Cl)cc2)C1,Potency,MKL-1,inactive
same,Potency,UISO,inactive
same,Potency,WaGa,inactive
same,Potency,C33A,inactive
same,Potency,CASKI,inactive
same,Potency,Es-2,inactive
same,Potency,HeLa,inactive
same,Potency,Hek293T,inactive
same,Potency,OV90,inactive
same,Potency,PA-1,inactive
same,Potency,SKOV3,inactive
same,Potency,Tov-21-G,inactive
same,Potency,Tov112D,inactive
COCCOC(=O)C1=C(C)NC2=C(C(=O)CC(c3ccccc3OC)C2)C1c1cccc(O)c1 (stereo unspecified),Potency,MKL-1,inactive
same,Potency,C33A,inactive
same,Potency,CASKI,inactive
same,Potency,Es-2,inactive
same,Potency,Hek293T,inactive
same,Potency,JEG-3,inactive
same,Potency,OV90,inactive
same,Potency,PA-1,inactive
same,Potency,Tov-21-G,inactive
same,Potency,Tov112D,inactive
